This passage reports cell number change, lipid storage change, negative = inhibition and Potency results from PubChem BioAssay AID2685 (National Center for Advancing Translational Sciences (NCATS), 2010).

In all, about 320,000 compounds went through this assay and about 2,100 (0.66%) were called active. Inconclusive results (about 53%) are left out. The sample holds actives, similar compounds and a random draw of the others, so the mix is not that of the screen. The call rests on the fitted dose curve; in most records, active means well fitted inhibition curve with a large enough effect in the signal ratio, with a control signal flat (not every such curve was filed as active); inconclusive means small, poorly fitted or top-dose-only effect, or effect the other way, or a change in a side signal; inactive means flat fitted curve, though single readings scatter; the % refers to the signal ratio.
Potency means the concentration at half of the fitted maximal effect.

The nature of this experiment: qHTS Assay for Lipid Storage Modulators in Drosophila S3 Cells.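 On cell number change: cells counted by Cell Tracker Red CMTPX staining in the red channel.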 On lipid storage change, negative = inhibition: on the % scale 0 is the no-effect control and ±100 the full control effect. Conditions: BODIPY lipid droplet fluorescence, 18-24 h, cells fed with added oleic acid; cell number change: measured here: cell count max response; series mostly up to 46.1 µM. An outline of the steps: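 Drosophila S3 cells got compounds at several concentrations plus oleic acid (400 uM solution). Laser-scanning cytometry with 488 nm excitation read lipid droplets at 500-530 nm and cells at 575-640 nm. Percent activity was relative to 20 uM Triacsin C.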
On the technique in general: In qHTS, concentration-response curves come from the screen itself.
Regarding `N#Cc1nc(COc2ccc(Br)cc2)oc1N1CCCCCC1`, the cell number change was 7.38% and the lipid storage change, negative = inhibition was 17.2% [at 9.22 µM] (inactive). As to `c1ccc(-c2cnn3c(-c4ccccc4)c(-c4ccccc4)nc3n2)cc1`, the Potency was 3.26 µM (active) and the cell number change is -3.03%. Take `COC(CNC(=O)c1cc(S(=O)(=O)N2CCc3ccccc32)ccc1F)OC`: the Potency result is “inactive”. On to `COc1ccc(C(=O)CSc2nnnn2Cc2ccccc2)cc1`, for which the Potency entry is “inactive” and the cell number change turned out to be 14.6%. Take `Cc1cc(-c2ccc(C)c(S(=O)(=O)N3CCN(c4ccccn4)CC3)c2)on1`: the Potency result was “inactive” and the cell number change is -26.7%.

Turning to `Cc1oc2c(cc(NS(=O)(=O)c3ccc4c5c(cccc35)C(=O)N4)c3ccccc32)c1C(=O)OC(C)C`, the Potency result was “inactive” and the cell number change worked out at 10.8%. As for `COc1ccc(CNC(=O)c2cc(C3CC3)nc3c2cnn3C(C)C)cc1OC`, the Potency was 11.6 µM (active) and the cell number change was 1.25%.

On to `COc1ccc(Nc2ccc([N+](=O)[O-])cn2)cn1`, for which the Potency is 16.4 µM (active) and the cell number change is -5.41%. For `O=C(Nc1nnc(Cc2ccc(F)cc2)s1)Nc1ccccc1F`, in that order: “inactive” and -6.61%. Regarding `Cc1ccc(S(=O)(=O)c2c(C)cc(C)[nH]c2=O)c(C)c1`, the Potency entry was “inactive” and the cell number change worked out at 17.9%. `O=C(NC1CCCc2ccccc21)c1ccccc1` (centres undefined): the Potency result was “inactive” and the cell number change was found to be 96.9%. `CC(=O)NC(c1ccco1)c1cc(F)c2cccnc2c1O` (centres undefined): the Potency result is “inactive” and the cell number change came to -4.72%.

In the case of `COc1cccc(C(c2c(NC(=O)c3ccco3)sc(C)c2C)N2CCOCC2)c1` (centres undefined), the Potency was 20.6 µM (active) and the cell number change was -13.8%. Regarding `Cc1ccc(N(C(=O)Cc2cccs2)C(C(=O)NC2CCCCC2)c2ccccn2)cc1C` (centres undefined), the Potency entry is “inactive” and the cell number change was found to be 4.06%. Take `O=C(N/N=C/c1cccc2ccccc12)c1ccncc1`: the Potency result was “inactive” and the cell number change is 0.153%. As to `CCC(C)c1ccc(S(=O)(=O)N2CCN3CCCC3C2)cc1` (centres undefined), the Potency result is “inactive” and the cell number change came out at -6.32%. Turning to `O=C(Cc1ccccc1F)Nc1ccc(S(=O)(=O)Nc2ncccn2)cc1`, the Potency was 0.146 µM (active) and the cell number change is 16.8%. In the case of `COc1ccc(C(=O)Nc2cnc(NC(=O)c3cccs3)cc2C)cc1`, the Potency result was “inactive” and the cell number change was -9.21%.

As for `COc1ccc(N2CCN(S(=O)(=O)c3ccc(-c4cc(C)no4)s3)CC2)cc1`, the Potency is 23.1 µM (active). Turning to `CCC(=O)N/N=C/c1ccc(-c2ccc([N+](=O)[O-])cc2)o1`, the Potency result is “inactive” and the cell number change came out at 3.62%. With `CCCCn1nnc(NC(=O)c2sc3cc(Cl)ccc3c2Cl)n1`, the Potency result was “inactive” and the cell number change is -11.4%. Consider `COc1ccc(C(=O)Nc2cc(OC)nc(OC)n2)cc1`, for which the Potency entry is “inactive” and the cell number change is -3.14%. For `O=C(C1=C(O)C(=O)N(CC2CCCO2)C1c1ccc(Cl)cc1)c1ccco1` (centres undefined), in that order: “inactive” and 18.3%.

Regarding `C=CCN(C(=O)c1csnn1)C(C(=O)NC1CCCC1)c1ccccc1` (centres undefined), the Potency result is “inactive” and the cell number change is 15.2%.

As to `COc1ccc(CNC(=O)c2cccnc2Sc2ccc(C)c(C)c2)cc1`, the Potency entry was “inactive” and the cell number change was -8.63%. In the case of `CCCCNC(=O)CC1Nc2ccccc2NC1=O` (centres undefined), the Potency entry was “inactive”.

For the compound `N#Cc1c(NC(=O)c2ccc(Cn3cc(Br)cn3)o2)sc2c1CCCCC2`, the Potency entry is “inactive” and the cell number change was 0.806%.

Take `O=C(CS(=O)(=O)c1c[nH]c2ccccc12)Nc1ccc(F)cc1`: the Potency result is “inactive” and the cell number change is 1.05%. For `O=C(c1ccccc1)c1cccn1CC(=O)N1CCCCCC1` the same measures were “inactive” and 10.2%. For `COc1ccc(N2CCCC2)c(NC(=O)c2ccc([N+](=O)[O-])o2)c1` the same measures were 10.3 µM (active) and 16.1%. As for `COc1ccc(N2CCN(CC(O)COc3ccc4c(c3)CCC4)CC2)cc1` (centres undefined), the Potency entry is “inactive” and the cell number change was determined as 10.4%. For `CS(=O)(=O)N1CCN(c2ccc(C(=O)N3CCOCC3)cc2[N+](=O)[O-])CC1` the same measures were “inactive” and 10.2%. In the case of `CS(=O)(=O)N(CC(=O)NCC1CCCO1)c1ccc(Cl)c(Cl)c1` (centres undefined), the Potency result is “inactive” and the cell number change is -7.69%.

Turning to `Cc1ccc(S(=O)(=O)CCN2CCN(c3ccccc3)CC2)cc1`, the Potency result was “inactive” and the cell number change was determined as -10.3%.

On to `C/C(=N/Nc1ncc(C(F)(F)F)cc1Cl)c1ccncc1`, for which the Potency entry is “inactive” and the cell number change is -2.18%.

Turning to `O=S(=O)(Nc1cccc(-n2cnnn2)c1)c1ccccc1`, the Potency result is “inactive” and the cell number change was determined as -16.7%. For `Cn1c(C(=O)O)cc2c(=O)n3ccccc3nc21` the same measures were “inactive” and 3.26%. For the compound `CC(=O)Nc1ccc(SCC(=O)c2ccc(Br)s2)cc1`, the Potency result is “inactive” and the cell number change came out at 5.88%. For `CCc1ccccc1NC(=O)CN(c1ccc(OC)cc1OC)S(=O)(=O)c1ccccc1[N+](=O)[O-]` the same measures were “inactive” and -4.08%.

As to `O=C(NCC1CCCO1)C(=O)N/N=C\c1ccc2c(c1)OCO2` (centres undefined), the Potency result is “inactive” and the cell number change was found to be -7.51%. As for `Cc1nnsc1C(=O)N1CCN(c2ccc(F)cc2)CC1`, the Potency result was “inactive” and the cell number change worked out at 6.97%.

Regarding `CCOC(=O)C(C)(C)NS(=O)(=O)c1ccc(Cl)c([N+](=O)[O-])c1`, the Potency is 20.6 µM (active) and the cell number change was -25%. On to `Cc1cc(-c2nc(C)c(C(=O)NNC(=O)NC(C)C)s2)no1`, for which the Potency entry is “inactive” and the cell number change stood at 5.79%. In the case of `COc1ccc(-c2cc(C)no2)cc1S(=O)(=O)N(C)c1ccc(C)cc1`, the Potency result was “inactive” and the cell number change stood at -26.4%.

Regarding `Oc1ccc(CNC2CCCCC2)cc1`, the Potency result was “inactive” and the cell number change turned out to be 0.0125%.

Take `CC(C)N(C(=O)c1ccc2nc(-c3ccccc3)c(-c3ccccc3)nc2c1)C(C)C`: the Potency is 1.64 µM (active) and the cell number change is -9.21%.

Turning to `O=c1[nH]cnc2c1cnn2Cc1ccccc1Cl`, the Potency result was “inactive”.

With `CC1CCCCC1NC(=O)CN1C(=O)COc2ccccc21` (centres undefined), the Potency result is “inactive” and the cell number change is -0.697%. `CCN1CCN(C(=O)CNC(=O)c2nn(-c3ccc(OC)cc3)c(=O)c3ccccc23)CC1`: the Potency entry was “inactive” and the cell number change turned out to be 8.11%.
